# This is a sample that favours compounds with a hit; in the whole collection about 0.34% have one here.
# Vif-APOBEC3F blk = inhibitors of Vif-A3F interaction; Potency, µM (titrated, usually from 46.1 µM), for the others: at the highest dose activity, negative = active; AID 602313; 0.2% of 390,000 active; HeLa A3F-eYFP + Vif (tagged APOBEC3F with the HIV-1 protein that degrades it), YFP fluorescence increase; also: % of control where 0% means no effect; nearly all actives have a fitted effect of over 65% in size
#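 HeLa cells stably expressing Vif plus C-terminally eYFP-tagged A3F were seeded, incubated overnight at 37 deg C, dosed with compound, incubated overnight again at 37 deg C. Yellow fluorescence (Ex 488/Em 500-530) reported blocked Vif-mediated A3F-eYFP degradation.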
# Epigenetic derep = epigenetic control regulation, reporter derepression | Potency, µM (highest dose often 53.9 µM), inactives show at the highest dose GFP activation, usual class: activators | murine LDR cells, GFP reporter derepression, 30 h | 0.2% of 280,000 active | AID 1865; also: % of control where 0% means no effect; nearly all actives have a fitted effect of over 60% in size
#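 In this reporter-derepression format, murine cells bearing a silenced integrated CMV-GFP locus incubate with test compound (30 h, 37 C), then are washed and imaged; fluorescent objects of 20–120 um count as induced cells.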
# Vif-A3G inh = Vif-A3G binding inhibition | Q9HC16 | HeLa A3G-eYFP + Vif (tagged APOBEC3G with the HIV-1 protein that degrades it), YFP fluorescence, overnight | Potency, µM (top dose mostly 46.1 µM), for the others: top-dose activity, negative = active, actives largely listed as inhibitors | 0.076% of 410,000 active; also: % is scaled to controls: 0 for no effect and ±100 for the full control effect; nearly all actives have a fitted effect of over 60% in size
# Target sequence (Q9HC16 whole entry, looked up): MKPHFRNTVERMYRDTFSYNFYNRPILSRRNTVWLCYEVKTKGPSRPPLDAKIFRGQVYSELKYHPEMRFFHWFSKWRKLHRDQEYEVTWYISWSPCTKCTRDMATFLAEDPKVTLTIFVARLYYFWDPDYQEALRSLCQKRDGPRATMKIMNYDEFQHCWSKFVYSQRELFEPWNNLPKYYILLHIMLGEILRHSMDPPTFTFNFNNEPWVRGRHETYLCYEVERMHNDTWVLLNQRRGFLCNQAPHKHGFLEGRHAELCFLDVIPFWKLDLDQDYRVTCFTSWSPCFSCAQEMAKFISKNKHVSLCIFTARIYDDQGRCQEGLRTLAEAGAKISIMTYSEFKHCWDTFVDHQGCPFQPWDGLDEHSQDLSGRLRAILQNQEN
#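 Read-out is eYFP fluorescence (Ex 488/Em 500-530) from Vif-expressing HeLa A3G-eYFP cells; more signal means A3G escaped Vif-mediated degradation. Cells plated overnight, compound pinned in, incubated overnight at 37 deg C.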
# The depositor's hits bear a star; ? = inconclusive; . = no result shown. Calls follow the shape of the dose curve; as a rule, active = well fitted curve in the direction sought with a large enough effect; inconclusive = small, poorly fitted or top-dose-only effect, or another doubt; inactive = no such curve, though single readings can be large; an effect the other way counts as inactive or inconclusive. Potency is read from the fitted curve at half-maximal effect.
SMILES,Vif-APOBEC3F blk,Epigenetic derep,Vif-A3G inh
CCOc1ccccc1NC(=O)N1CCN(S(=O)(=O)c2ccc3c(ccn3C)c2)CC1,6%,-1%,-1%
O=C(c1cc(-c2ccc(F)cc2)on1)N1CCCC1,5%,16µM*,-1%
Cc1ccc(C)c2nc(SCC(=O)Nc3ccc4c(c3)OCO4)c(C#N)cc12,-4%,0%,0%
CN1CCc2c(sc(NC(=O)CSc3ccc(F)cc3)c2-c2nc3ccccc3s2)C1,?,3.2µM*,?
NC(=O)c1sc2nc3c(c(-c4ccco4)c2c1N)CCCC3,-7%,-1%,4%
Cc1ccc(-c2nnc(Nc3cccc(Cl)c3)c3ccccc23)cc1S(=O)(=O)NCC1CCCO1 (centres undefined),2%,0%,-3%
Cc1ccc2c(Cl)c(C)c(N3CCCC3)nc2n1,22µM*,1%,2%
COc1cccc(/C=C/c2nc3ccccc3nc2/C=C/c2cccc(OC)c2OC)c1OC,.,.,-2%
N#C/C(=C/c1ccc(N2CCOCC2)o1)c1ccc(Cl)cc1,?,3.2µM*,7.1µM*
Cc1ccnc(N/C=C(\C#N)c2nc(-c3cccc(Br)c3)cs2)c1,?,16µM*,?
O=C(CCSCc1ccc(Cl)cc1)N1CCN(c2ccccc2F)CC1,-1%,1%,10%
Cc1ccc(O)c(NC(=O)c2cc(-c3ccccc3O)no2)c1,11µM*,2%,?
COc1ccc(-n2c(=O)c3c(c4cc(OC)ccc4n3C)n(Cc3c(F)cccc3Cl)c2=O)cc1,-2%,-2%,3%
Cc1noc(/C=C/c2ccc(-c3ccccc3Cl)o2)c1[N+](=O)[O-],?,7.1µM*,?
COCc1cc(C)nc2sc(C(=O)Nc3ccccc3F)c(N)c12,7%,.,-5%
O=C(c1cc(-c2ccc(F)cc2)on1)N1CCCCCC1,4%,.,1%
Cc1ccc(N2CC(c3nnc(NC(=O)c4ccco4)s3)CC2=O)cc1Cl (centres undefined),4%,0%,6%
Cc1c(CNC(C)CCc2ccccc2)c(C(=O)O)c(C)n1Cc1ccc(F)cc1 (centres undefined),-11%,0%,8%
NC(N)=Nc1ccc(/C=C2\C=Cc3ccccc32)cc1,.,.,-11%
C=CCN1C(=O)/C(=C\C=C2\N(C)c3ccccc3C2(C)C)SC1=S,?,5µM*,?
Cc1csc(NC(=O)CSCC(=O)O)c1-c1nc2ccccc2s1,?,-2%,-28%
S=Cc1ccc(/C=C/c2ccnc3ccccc23)cc1,.,.,3%
Cc1ccc(-c2c(C3C4C=CCCC4(C)C(=O)N3Cc3ccccc3)ccc3ccccc23)cc1 (centres undefined),.,.,2%
O=C1NC(c2ccc(O)cc2)Nc2ccccc21 (centres undefined),-4%,.,?
CCc1ccc(C2C(C#N)=C(N)SC(N)=C2C#N)s1,22µM*,13%,?
SMILES,Vif-APOBEC3F blk,Epigenetic derep,Vif-A3G inh
CCN1/C(=C/c2ccc3cc(C)ccc3[n+]2CC)Sc2cc(C)c(C)cc21,?,25µM*,?
CNC(=O)c1cc(-c2cccs2)on1,.,.,-1%
O=C(CNC(=O)C1CCCCC1)OCC(=O)c1ccc(-c2ccccc2)cc1,.,.,0%
CCn1c2c(c(=O)n3ncc(C(=O)N4CCN(c5ccc(Cl)cc5)CC4)c13)CN(Cc1ccc(OC)cc1)CC2,4%,2%,3%
O=C1c2ccccc2-c2cccnc21,1%,.,-7%
COc1cc(/C=C2\SC(=S)N(NC(=O)c3cccc(O)c3)C2=O)ccc1O,?,.,-15%
COc1cc2c(NC3CCN(C)CC3)nc(N3CCCN(C)CC3)nc2cc1OCC1CCNCC1,.,.,-2%
Cc1ccc(C)n1-c1c(C(=O)NCC(C)c2ccccc2)sc2ncccc12 (centres undefined),1%,2%,-3%
COC(=O)c1ccc(Nc2c([N+](=O)[O-])ccc3nonc23)cc1,25µM*,.,?
Brc1ccc(C2C=Cc3ccccc32)cc1 (centres undefined),.,.,-2%
Cc1ccc(-c2cc(C(=O)Nc3c(C(=O)c4ccc(C)c(F)c4)oc4ccccc34)no2)cc1,0%,-2%,-1%
O=C(CSc1nc2ccccc2c(=O)[nH]1)c1cccs1,-1%,-1%,-1%
CC(=O)NC(c1cccs1)c1cc(F)c2cccnc2c1O (centres undefined),10µM*,.,?
O=C1C(=Cc2cccn2-c2ccccc2)C(=O)c2ccccc21,28µM*,11µM*,?
CC(=O)ON(C(C)=O)c1ccc(/C=C2\C=Cc3ccccc32)cc1,.,.,-3%
Clc1ccccc1Cn1c(/C=C/c2ccco2)nc2ccccc21,?,?,10µM*
CCOc1cc(/C=C2/SC(=S)N(CC3CCCO3)C2=O)ccc1O (centres undefined),22µM*,7%,-15%
Cc1ccc(NC(=O)c2ccc(NCCCN3CCC(C)CC3)c([N+](=O)[O-])c2)cc1F,10µM*,?,-26%
CCCN1CCCc2cc(CN(CCCN3CCOCC3)C(=O)Nc3ccc(Cl)c(Cl)c3)ccc21,-7%,2%,3%
COc1ccc(-c2ccc3c(N)c(C(=O)Nc4ccc(C(F)(F)F)cc4)sc3n2)cc1OC,-2%,0%,-29%
COc1ccc(N/C=C/c2nc(SC)nnc2C)cc1,22µM*,0%,-18%
COc1ccccc1CNc1ncnc2onc(-c3ccc(Cl)cc3)c12,-6%,0%,-6%
C[n+]1ccc(/C=C/c2ccc(Br)cc2)cc1,0%,-1%,3%
O=C1c2cccc3c(N4CCCCC4)ccc(c23)C(=O)N1c1cccc(O)c1,4µM*,11µM*,?
O=CC(=O)c1ccc(Cl)cc1,.,.,-2%
SMILES,Vif-APOBEC3F blk,Epigenetic derep,Vif-A3G inh
CC(=O)c1sc2nsc(SCCN3CCCCC3)c2c1N,?,5%,-5%
Cn1c2ccccc2c2ccc3c(c21)C(=O)C=CC3=O,11µM*,.,-6%
Oc1cccc2c(CC(O)c3c[nH]c4ccccc34)ccnc12 (centres undefined),.,.,-1%
COc1cc(N(C)C)c(OC)cc1C=O,.,.,3%
Cc1cc(C)cc(OCC(=O)Nc2ccc(Cl)c(-c3nc4ncccc4o3)c2)c1,-12%,-1%,-1%
O=C1C=C(O)c2[nH]c(=O)ccc2C1=O,5%,.,-1%
Cc1cc(C)c(NC(=O)Cn2c(=O)n(Cc3ccc(C(=O)NCc4ccco4)cc3)c(=O)c3sccc32)c(C)c1,?,?,8.9µM*
N#C/C(=C\Nc1ccc2cn[nH]c2c1)c1nc(-c2ccccc2)cs1,-27%,-2%,-21%
Cc1ccc2nccc(/C=C/c3ccc(N(C)C)cc3)c2c1,.,.,3.5µM*
N#CC1=C(S)N(c2ccc(F)cc2)C2(CCCCC2)NC1=O,11µM*,?,9%
O=C(/C=C/c1ccc([N+](=O)[O-])s1)N1CCCC1,1%,-1%,-20%
O=C1c2cccc3c(N4CCCCC4)ccc(c23)C(=O)N1CCO,?,16%,?
COc1ccc(C=C2NC(=S)NC2=O)cc1,-9%,.,2%
c1ccc(-c2cc3c(ccc4nonc43)nn2)cc1,-11%,3%,-1%
Clc1ccc2ccc3cccnc3c2n1,-15%,.,-1%
O=C(Nc1ccncc1)c1cnn2c1NC(=C1CC1)C=C2C(F)F,.,.,-3%
